GPR151 ag: activators of human GPR151; PathHunter beta-arrestin GPR151 cells, luminescence; Q8TDV0; 650,000 compounds, 1% hits; activation, % at 11.2 µM; in the data active means activation above about 4.9%
FBW7 activator: human FBW7 E3 ligase activation, primary screen | AlphaScreen FBW7–phospho-cyclin E peptide binding, activator screen | Q969H0 | 650,000 compounds, 0.13% hits | normalized activity (activation), % at 26.1 µM | AID 1259310; in the data active means normalized activity above about 1.9%;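 further: purified mutant Fbw7 with reduced substrate affinity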
TEAD-YAP inh: TEAD-YAP interaction inhibition. inhibition, % at 9.12 µM. 640,000 compounds, 1.4% hits. HEK-TIYL cells, TEAD-Gal4/YAP UAS-luciferase luminescence. AID 1259422; in the data active means inhibition above about 32%
MITF inh: blocks human microphthalmia-associated transcription factor. 650,000 compounds, 0.91% hits. O75030. AlphaScreen MITF homodimerization, bead proximity signal. AID 1259374. inhibition, % at 2.6 µM; in the data active means inhibition above about 50%
Target sequence (O75030 whole entry, looked up): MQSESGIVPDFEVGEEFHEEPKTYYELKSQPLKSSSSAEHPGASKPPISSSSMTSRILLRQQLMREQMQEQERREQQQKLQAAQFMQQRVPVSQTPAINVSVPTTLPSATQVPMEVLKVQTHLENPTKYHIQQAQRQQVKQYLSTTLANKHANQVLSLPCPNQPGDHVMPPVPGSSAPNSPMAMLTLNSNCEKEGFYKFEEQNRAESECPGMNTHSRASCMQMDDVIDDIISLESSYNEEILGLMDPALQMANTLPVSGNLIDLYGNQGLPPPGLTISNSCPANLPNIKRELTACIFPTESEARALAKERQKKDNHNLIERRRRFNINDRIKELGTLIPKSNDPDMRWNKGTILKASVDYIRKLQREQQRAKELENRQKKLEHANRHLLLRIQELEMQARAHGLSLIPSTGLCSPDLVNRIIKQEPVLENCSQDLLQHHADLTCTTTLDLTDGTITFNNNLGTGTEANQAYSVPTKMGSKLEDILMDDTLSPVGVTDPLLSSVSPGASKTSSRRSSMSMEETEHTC
MITF confirm: human MITF inhibition, confirmation; 4,700 compounds, 16% hits; inhibition, % at 2.6 µM; AlphaScreen MITF homodimerization, biotin/His-MITF beads; shares compounds with MITF inh;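 active means inhibition above a cutoff derived from the DMSO control wells, cut at about 28% in these data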;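 further: inhibitors lower the bead chemiluminescence by keeping MITF from dimerizing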
AlphaScreen intf2: AlphaScreen optical interference, counter-screen; shares compounds with MITF inh; LysRS AlphaScreen counterscreen, signal interference, triplicate; inhibition, % at 2.6 µM; 4,700 compounds, 7.6% hits;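 active means inhibition above a cutoff derived from the DMSO control wells, cut at about 30% in these data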
GPR151 conf act: human GPR151 activation, confirmation screen | GPR151 PathHunter beta-arrestin cells, luminescence, 90 min; % of EA-reagent control over plate median | activation, % at 11.2 µM | AID 1508609 | shares compounds with GPR151 ag | 6,700 tested, under 10 active;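 active means mean percent activation across replicates above the confirmation screen cutoff of 4.91%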
GPR119 counter: activates human GPR119 in a GPR151 counter-screen; shares compounds with GPR151 ag; GPR119 PathHunter beta-arrestin cells, luminescence, 90 min; 0 = compound-well median, 100 = enzyme-acceptor control; activation, % at 11.2 µM; 6,700 compounds, 0.3% hits;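 active means mean percent activation in the counterscreen above 29.09%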;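 further: counterscreen on off-target GPR119 to flag nonselective hits from the GPR151 activator screen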
Each line names hits and unclear results; the compound was inactive in the other large screens (follow-up assays come after a bar, where shown). Shown are actives, neighbours in structure and some others; about 3.5% of the full set was active somewhere.

COc1ccc(/C(O)=C2\C(=O)C(=O)NC2c2ccccc2)cc1 (centres undefined)	none
Cc1ccc(OCCOCCN2CCCCC2)c([N+](=O)[O-])c1	GPR151 ag 7.6, MITF inh 77 | MITF confirm inactive | AlphaScreen intf2 inactive | GPR151 conf act inactive | GPR119 counter inactive
O=S(=O)(NCc1ccncc1)c1ccc(Cl)cc1	none
OC(COc1ccccc1)CN1CCN(CC(O)COc2ccccc2)CC1 (centres undefined)	none
O=C(NCCc1ccccc1)c1cn2ccsc2n1	none
O=S(=O)(Nc1ccc2c(c1)OCO2)c1ccc(Oc2ccc(Br)cc2)cc1	none
CN(C)CCN(C)Cc1cccc2ccccc12	MITF inh 60 | MITF confirm inactive | AlphaScreen intf2 inactive
Ic1ccc(OCCN2CCNCC2)cc1	MITF inh 63 | MITF confirm inactive | AlphaScreen intf2 inactive
CC(=O)Nc1ccc(CN2CCc3nnc(C(C)NC(=O)C(C)C)n3CC2)cc1 (centres undefined)	none
COc1cccc(NC(=O)C(=O)NCC2CCCN2S(=O)(=O)c2ccccc2)c1 (centres undefined)	none
CCS(=O)(=O)N1CCN(Cc2cc(Br)ccc2OC)CC1	MITF inh 52 | MITF confirm inactive | AlphaScreen intf2 inactive
COc1cc(-c2nc3ccc(C(=O)NC4CCCCC4C)cc3nc2-c2cc(OC)c(OC)c(OC)c2)cc(OC)c1OC (centres undefined)	none
CCN(CC)S(=O)(=O)c1cccc(N/N=C(\C#N)c2nc3ccccc3[nH]2)c1	none
CCCNC(=O)c1ccc2nc(N3CCN(Cc4ccc5c(c4)OCO5)CC3)sc2c1	none
O=C(NCc1cccs1)c1nc2c(nnn2Cc2ccc(F)cc2)c(=O)[nH]1	none
COc1ccc(-n2ncc3c(N4CCCC4)ncnc32)cc1	none
COc1cc(OC)cc(-n2nc(C(=O)NCCc3ccc(OC)c(OC)c3)c3ccccc3c2=O)c1	none
O=C(Nc1ccc2c(c1)CN(C1CCSCC1)CC2)C1(c2ccccc2)CC1	none
O=C(NC1CCN(C(=O)CN2CCOCC2)CC1)c1ccccc1F	MITF inh 69.1 | MITF confirm inactive | AlphaScreen intf2 inactive
O=C(O)C1=NN(c2ccccn2)C(=O)CC1	MITF inh 77 | MITF confirm inactive | AlphaScreen intf2 100
COc1ccc(CN2CCN(Cc3cc(OC)c(OC)cc3[N+](=O)[O-])CC2)c(OC)c1	MITF inh 80 | MITF confirm inactive | AlphaScreen intf2 inactive
O=C(COc1ccc(C(=O)c2ccccc2)cc1)Nc1nc2ccccc2[nH]1	none
CC1CN(CCCOc2cc(Cl)ccc2Cl)CC(C)O1 (centres undefined)	GPR151 ag 8.0, MITF inh 67 | MITF confirm inactive | AlphaScreen intf2 inactive | GPR151 conf act inactive | GPR119 counter inactive
Cc1cccc(Nc2nc(-c3ccc(O)cc3)cs2)c1	MITF inh 67 | MITF confirm inactive | AlphaScreen intf2 inactive
CN(CC(=O)Oc1ccc([N+](=O)[O-])cc1)S(=O)(=O)c1ccc(Cl)cc1	none
Fc1cccc(F)c1Nc1ccc(Br)cn1	none
N#Cc1ccc(OCC(O)CNCCCN2CCCC2=O)cc1 (centres undefined)	MITF inh 50.6 | MITF confirm inactive | AlphaScreen intf2 inactive
Cc1onc(-c2ccccc2)c1C(=O)NC1=NCCS1	none
COc1cc(C(=O)N2CCN(Cc3cccnc3)CC2)cc(OC)c1OC	MITF inh 54.0 | MITF confirm inactive | AlphaScreen intf2 inactive
C=CCC1(CC=C)CCCCN1C(=O)CC1C(=O)NCCN1Cc1ccoc1 (centres undefined)	GPR151 ag 6.4, MITF inh 80 | MITF confirm inactive | AlphaScreen intf2 inactive | GPR151 conf act inactive | GPR119 counter inactive
CCOc1ccccc1OCCCNCCO	MITF inh 57.9 | MITF confirm inactive | AlphaScreen intf2 inactive
COC1(OC)N=C(N)C2(C#N)C(c3ccc(NC(C)=O)cc3)C12C#N (centres undefined)	MITF inh 51 | MITF confirm inactive | AlphaScreen intf2 inactive
CCCCC(=O)NC(c1ccccc1)c1ccc2cccnc2c1O (centres undefined)	none
CCC(C)c1ccccc1OCCOCCN(C)C (centres undefined)	MITF inh 86.2 | MITF confirm inactive | AlphaScreen intf2 inactive
CCN1CCN(CCOc2ccc(C)cc2OC)CC1	GPR151 ag 5.8, MITF inh 76 | MITF confirm inactive | AlphaScreen intf2 inactive | GPR151 conf act inactive | GPR119 counter inactive
CN1CCN(C(=O)C2CCCN(S(=O)(=O)c3ccc(F)cc3)C2)CC1 (centres undefined)	MITF inh 74 | MITF confirm inactive | AlphaScreen intf2 inactive
COCC(=O)N1CCC(Oc2ccc(C(=O)NCCn3ccnc3C)cc2)CC1	none
CN(c1ccccc1)S(=O)(=O)c1ccc(/C(O)=C(\C#N)c2nc3ccccc3n2C)cc1	MITF inh 61.7 | MITF confirm inactive | AlphaScreen intf2 inactive
CS(=O)(=O)N1CCN(Cc2ccccc2C(F)(F)F)CC1	MITF inh 71 | MITF confirm inactive | AlphaScreen intf2 inactive
O=C(NC(c1ccccc1)c1ccccc1)N1CCC(Cn2cnc3ccccc32)CC1	MITF inh 56 | MITF confirm inactive | AlphaScreen intf2 inactive
O=c1nc(-c2ccccc2)c2ccccc2[nH]1	none
O=[N+]([O-])c1cccc(P(=O)(c2cccc([N+](=O)[O-])c2)N2CCOCC2)c1	MITF inh 51 | MITF confirm inactive | AlphaScreen intf2 inactive
C=CCc1cc(Cl)ccc1OCCCN1CCOCC1	MITF inh 71.0 | MITF confirm inactive | AlphaScreen intf2 inactive
CSc1ccc(C(=O)N2CCC(C3(C)NC(=O)N(Cc4ccncc4)C3=O)CC2)cc1 (centres undefined)	none
CCOc1ccc(CN2CCC(C(=O)N3CCN(CC)CC3)CC2)cc1	none
CCC(C)NC(=O)c1cnn2c1NC(c1cc(OC)c(OC)c(OC)c1)CC2C(F)(F)F (centres undefined)	none
COc1cc(C(=O)N2CCN(Cc3ccccc3C(F)(F)F)CC2)cc(OC)c1OC	GPR151 ag 12, MITF inh 59 | MITF confirm inactive | AlphaScreen intf2 inactive | GPR151 conf act inactive | GPR119 counter inactive
Cc1cc(Br)ccc1OCCn1cncn1	MITF inh 68.1 | MITF confirm inactive | AlphaScreen intf2 inactive
COc1ccc(NC(=O)c2cnc(N3CCN(c4ncccn4)CC3)c3ccccc23)cc1OC	GPR151 ag 5.3, TEAD-YAP inh 50, MITF inh 63 | MITF confirm inactive | AlphaScreen intf2 inactive | GPR151 conf act inactive | GPR119 counter 30
O=C(O)CCCN(Cc1ccc(Cl)cc1)S(=O)(=O)c1ccc(Br)cc1	none
C=CCc1cc(OC)ccc1OCCCN1CCN(C)CC1	MITF inh 82 | MITF confirm inactive | AlphaScreen intf2 inactive
Cc1ccc(-n2c(=O)c3oc4ccccc4c3n(CC(N)=O)c2=O)cc1	GPR151 ag 5.5, MITF inh 54 | MITF confirm inactive | AlphaScreen intf2 inactive | GPR151 conf act inactive | GPR119 counter inactive
CCC(=O)Nc1ccccc1C(=O)Nc1ccc(F)cc1	none
COc1cccc2cc(C(=O)N3CCC(Cn4cnc5ccccc54)CC3)oc12	MITF inh 60 | MITF confirm inactive | AlphaScreen intf2 inactive
N#Cc1cccc(NC(=O)CSc2nnc(NC3CCCCC3)s2)c1	none

Source: PubChem BioAssay (The Scripps Research Institute Molecular Screening Center)
